Results filed as inconclusive are left out. Activity calls are given as the source filed them. Unless noted, the call rests on the fitted dose curve; in most records, active means well fitted curve in the direction sought with a large enough effect in the repeat runs; inconclusive means weak or mixed curves; inactive means no such curve, though single readings can be large; an effect the other way counts as inactive or inconclusive.
Legend:
[1] = qHTS assay to identify small molecule agonists of the sonic hedgehog signaling (Shh) pathway (AID 1259368; calls by dose curve;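 further: NIH/3T3-derived 3T3Gli1-Luc cells carrying a stable Gli1-driven firefly luciferase reporter; series mostly up to about 92 µM; nearly all actives have a fitted effect of over 15% in size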)
In short: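 Steps: seed 3T3 Gli1-Luc cells, incubate 4 hr at 37 C, pin-transfer compounds in DMSO alongside a positive control, incubate 24 hr, add luciferase detection reagent, wait 30 min at room temperature, read luminescence.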

[2] = qHTS assay to identify small molecule antagonists of the sonic hedgehog signaling (Shh) pathway (AID 1259369; calls by dose curve; further: nearly all actives have a fitted effect of over 45% in size)
In short: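 Inhibition of Shh signalling is measured as reduced Gli1-response-element firefly luciferase output in an NIH/3T3-derived stable reporter clone stimulated with conditioned medium for 24hr.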

[3] = target: Estrogen receptor beta (Homo sapiens) (UniProt Q92731); assay: qHTS assay to identify small molecule agonists of the estrogen receptor beta (ER-beta) signaling pathway (AID 1259377; active means well fitted activation curve with a large enough effect in the signal ratio in the repeat runs, not every such curve was filed as active; the % refers to the signal ratio)
Sequence of Estrogen receptor beta (Homo sapiens) (Q92731 whole entry, looked up): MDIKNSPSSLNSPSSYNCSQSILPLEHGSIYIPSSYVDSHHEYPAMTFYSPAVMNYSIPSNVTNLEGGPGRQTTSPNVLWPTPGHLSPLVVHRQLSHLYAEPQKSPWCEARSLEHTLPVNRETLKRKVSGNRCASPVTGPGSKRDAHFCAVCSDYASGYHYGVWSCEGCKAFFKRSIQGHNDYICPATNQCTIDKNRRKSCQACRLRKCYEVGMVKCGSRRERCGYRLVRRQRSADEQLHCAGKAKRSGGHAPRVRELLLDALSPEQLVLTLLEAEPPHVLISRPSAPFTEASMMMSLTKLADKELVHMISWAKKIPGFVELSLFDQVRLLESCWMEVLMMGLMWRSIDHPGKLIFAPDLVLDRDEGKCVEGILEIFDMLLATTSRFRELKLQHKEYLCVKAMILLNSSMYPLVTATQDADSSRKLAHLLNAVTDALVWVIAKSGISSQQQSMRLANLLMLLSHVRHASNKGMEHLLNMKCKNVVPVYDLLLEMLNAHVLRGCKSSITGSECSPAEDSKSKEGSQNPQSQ
In short: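 ER-beta-UAS-bla HEK293T (GripTite) cells carrying a UAS-driven beta-lactamase reporter, in medium with 2% charcoal-stripped FBS, were exposed to compounds for 16 hr at 37C; LiveBLAzer B/G FRET substrate was then added and fluorescence read after 2 hours at room temperature.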

[4] = target: Estrogen receptor beta (Homo sapiens) (UniProt Q92731); assay: qHTS assay to identify small molecule antagonists of the estrogen receptor beta (ER-beta) signaling pathway (AID 1259378; active means well fitted inhibition curve with a large enough effect in the signal ratio in the repeat runs, not every such curve was filed as active; the % refers to the signal ratio)
In short: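 ER-beta-UAS-bla HEK293T (GripTite) cells in 2% charcoal-stripped FBS medium were preincubated 6 hr at 37C, dosed with compound, then stimulated with 1 nM E2 (final) for 16 hr; beta-lactamase reporter read by B/G FRET fluorescence after 2 hr substrate loading.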

[5] = qHTS assay to identify small molecule agonists of the androgen receptor (AR) signaling pathway in the presence of an antagonist - cell viability counter screen (AID 1259379);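 further: MDA-kb2 human breast cancer cells carrying an MMTV luciferase reporter; series mostly up to about 92 µM; nearly all actives have a fitted effect of over 25% in size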
In short: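 Fluorescence from CellTiter-Fluor, added after 15 hr and read 1 hr later, gave cell viability. Cells were MDA-kb2 exposed to compounds (15 concentrations) in the presence of 3.0uM nilutamide at 37C, 0% CO2.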

[6] = qHTS assay to identify small molecule agonists of the estrogen receptor beta (ER-beta) signaling pathway - cell viability counter screen (AID 1259380); further: nearly all actives have a fitted effect of over 30% in size
In short: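 Same-well viability counter screen. Cells: ER-beta-UAS-bla HEK293T, plated 6 hr before compound, in 2% charcoal-stripped FBS. Compound exposure 16 hr, 37C; viability by CellTiter-Glo luminescence after 30 min at room temperature.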

[7] = target: Androgen receptor (Homo sapiens) (UniProt P10275); assay: qHTS assay to identify small molecule agonists of the androgen receptor (AR) signaling pathway in the presence of an antagonist (AID 1259381; calls by dose curve; further: nearly all actives have a fitted effect of over 15% in size)
Sequence of Androgen receptor (Homo sapiens) (P10275 whole entry, looked up): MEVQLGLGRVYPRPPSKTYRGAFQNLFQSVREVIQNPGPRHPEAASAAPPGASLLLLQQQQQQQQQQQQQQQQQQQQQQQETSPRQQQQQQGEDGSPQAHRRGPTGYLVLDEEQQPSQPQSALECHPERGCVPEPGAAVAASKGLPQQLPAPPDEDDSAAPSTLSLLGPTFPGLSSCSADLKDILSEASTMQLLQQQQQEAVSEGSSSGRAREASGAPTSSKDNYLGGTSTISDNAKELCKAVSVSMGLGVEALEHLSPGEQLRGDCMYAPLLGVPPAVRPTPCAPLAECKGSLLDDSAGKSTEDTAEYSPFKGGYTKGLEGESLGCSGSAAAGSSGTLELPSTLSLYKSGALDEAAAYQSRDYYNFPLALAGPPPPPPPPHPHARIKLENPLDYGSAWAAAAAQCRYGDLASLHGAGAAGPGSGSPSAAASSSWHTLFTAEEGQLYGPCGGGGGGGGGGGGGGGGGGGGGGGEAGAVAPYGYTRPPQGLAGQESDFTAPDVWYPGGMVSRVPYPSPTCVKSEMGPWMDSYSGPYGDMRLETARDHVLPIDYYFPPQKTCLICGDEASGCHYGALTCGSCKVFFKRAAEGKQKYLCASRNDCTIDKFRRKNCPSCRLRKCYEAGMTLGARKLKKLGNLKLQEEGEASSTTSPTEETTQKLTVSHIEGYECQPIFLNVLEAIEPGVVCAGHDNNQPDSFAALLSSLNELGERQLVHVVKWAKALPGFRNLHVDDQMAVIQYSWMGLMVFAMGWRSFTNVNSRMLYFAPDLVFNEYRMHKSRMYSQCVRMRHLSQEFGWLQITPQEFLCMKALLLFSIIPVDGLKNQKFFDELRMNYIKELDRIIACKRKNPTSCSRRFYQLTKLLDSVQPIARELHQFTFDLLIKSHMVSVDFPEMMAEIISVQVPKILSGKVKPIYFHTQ
In short: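 Cells are MDA-kb2 (human breast carcinoma, MMTV-luc, AR/GR responsive). Nilutamide is present at 3.0uM final throughout; compounds are added at 15 concentrations and incubated 16hr at 37C before ONE-Glo luminescence detection.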

[8] = qHTS assay to identify small molecule antagonists of the estrogen receptor beta (ER-beta) signaling pathway - cell viability counter screen (AID 1259382); further: series mostly up to about 92 µM; nearly all actives have a fitted effect of over 55% in size
In short: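 Following a 6 hr plating period, HEK293T cells carrying a UAS-driven beta-lactamase reporter under ER-beta control received compounds and 1nM E2 (final). After 16 hr at 37C and 2 hr substrate loading, CellTiter-Glo luminescence indicated viability.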

[9] = qHTS assay to identify small molecule agonists or antagonists of the thyroid stimulating hormone receptor (TSHR) signaling pathway - wild type cell line counter screen (AID 1259384; calls by dose curve)
In short: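 Wild-type HEK293 cells were plated 18 h at 37 C/5% CO2, pin-dosed with compound plus Ro20-1724 medium, held 30 min at room temperature, then given cAMP-d2 and anti-cAMP-cryptate; fluorescence was read after 1 h. Fifteen concentrations, triplicate.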

[10] = target: Thyrotropin receptor (Homo sapiens) (UniProt P16473); assay: qHTS assay to identify small molecule antagonists of the thyroid stimulating hormone receptor (TSHR) signaling pathway (AID 1259385; calls by dose curve; further: nearly all actives have a fitted effect of over 20% in size)
Sequence of Thyrotropin receptor (Homo sapiens) (P16473 whole entry, looked up): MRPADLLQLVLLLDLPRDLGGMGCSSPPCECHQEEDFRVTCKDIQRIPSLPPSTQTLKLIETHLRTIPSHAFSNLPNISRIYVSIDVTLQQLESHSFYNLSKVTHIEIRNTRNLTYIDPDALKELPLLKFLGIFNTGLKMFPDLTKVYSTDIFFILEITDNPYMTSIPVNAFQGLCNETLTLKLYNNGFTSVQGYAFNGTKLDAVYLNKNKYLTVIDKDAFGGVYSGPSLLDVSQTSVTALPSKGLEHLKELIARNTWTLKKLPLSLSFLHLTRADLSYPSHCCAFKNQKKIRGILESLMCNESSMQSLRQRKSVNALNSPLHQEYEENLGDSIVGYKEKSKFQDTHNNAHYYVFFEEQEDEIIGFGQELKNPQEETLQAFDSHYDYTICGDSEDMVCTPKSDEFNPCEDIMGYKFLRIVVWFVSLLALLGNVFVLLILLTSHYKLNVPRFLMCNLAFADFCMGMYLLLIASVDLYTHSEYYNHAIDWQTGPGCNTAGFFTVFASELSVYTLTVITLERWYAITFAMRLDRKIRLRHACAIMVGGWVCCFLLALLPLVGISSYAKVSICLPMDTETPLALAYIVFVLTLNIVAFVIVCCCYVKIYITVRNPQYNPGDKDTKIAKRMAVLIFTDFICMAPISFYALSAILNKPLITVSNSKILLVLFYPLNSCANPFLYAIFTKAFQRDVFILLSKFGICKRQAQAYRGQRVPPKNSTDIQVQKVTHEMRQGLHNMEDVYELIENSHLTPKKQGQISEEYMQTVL
In short: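 TSHR-HEK293 cells were plated and held 18 h at 37C/5% CO2, then given compound plus Ro20-1724 and stimulated with TSH at 1.5 ng/mL final. After 30 min at room temperature, cAMP was detected with cAMP-d2/anti-cAMP-cryptate (1 h) by fluorescence.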

[11] = target: Progesterone receptor (Homo sapiens) (UniProt P06401); assay: qHTS assay to identify small molecule agonists of the progesterone receptor (PR) signaling pathway (AID 1346784; calls by dose curve; further: nearly all actives have a fitted effect of over 30% in size)
Sequence of Progesterone receptor (Homo sapiens) (P06401 whole entry, looked up): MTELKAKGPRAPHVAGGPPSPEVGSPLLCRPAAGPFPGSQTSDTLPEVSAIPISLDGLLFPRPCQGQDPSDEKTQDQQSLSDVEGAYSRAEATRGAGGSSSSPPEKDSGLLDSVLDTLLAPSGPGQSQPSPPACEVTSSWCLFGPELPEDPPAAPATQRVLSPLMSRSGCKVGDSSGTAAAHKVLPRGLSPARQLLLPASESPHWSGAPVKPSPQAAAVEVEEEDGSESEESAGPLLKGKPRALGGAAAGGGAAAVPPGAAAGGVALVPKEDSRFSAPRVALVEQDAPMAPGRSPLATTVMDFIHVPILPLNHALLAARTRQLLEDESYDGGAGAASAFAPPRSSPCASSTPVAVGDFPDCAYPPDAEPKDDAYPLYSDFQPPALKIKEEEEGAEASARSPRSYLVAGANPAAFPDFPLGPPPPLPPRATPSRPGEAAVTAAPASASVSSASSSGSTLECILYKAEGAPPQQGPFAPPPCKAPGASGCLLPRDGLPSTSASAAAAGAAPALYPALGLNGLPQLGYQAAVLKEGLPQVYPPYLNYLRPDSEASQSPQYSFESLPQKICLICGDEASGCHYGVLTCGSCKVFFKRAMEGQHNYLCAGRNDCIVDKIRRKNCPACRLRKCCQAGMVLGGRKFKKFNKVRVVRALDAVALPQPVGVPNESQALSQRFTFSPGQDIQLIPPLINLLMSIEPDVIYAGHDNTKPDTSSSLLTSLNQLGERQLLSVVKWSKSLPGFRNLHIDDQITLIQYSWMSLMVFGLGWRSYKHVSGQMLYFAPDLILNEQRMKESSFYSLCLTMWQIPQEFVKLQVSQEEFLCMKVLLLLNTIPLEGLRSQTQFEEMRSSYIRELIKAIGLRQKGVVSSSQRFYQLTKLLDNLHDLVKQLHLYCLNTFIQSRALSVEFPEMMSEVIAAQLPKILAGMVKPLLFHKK
In short: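 PR-UAS-bla HEK 293T cells carrying a UAS-driven beta-lactamase reporter were seeded in medium with 2% charcoal-stripped FBS, preincubated 6 hr at 37C, then exposed to compounds in DMSO for 16 hr; agonism was read by LiveBLAzer B/G FRET fluorescence.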

[12] = target: Progesterone receptor (Homo sapiens) (UniProt P06401); assay: qHTS assay to identify small molecule antagonists of the progesterone receptor (PR) signaling pathway (AID 1346795; active means well fitted inhibition curve with a large enough effect in the signal ratio in the repeat runs, not every such curve was filed as active; the % refers to the signal ratio)
In short: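 PR-UAS-bla HEK293T cells carrying a UAS-driven beta-lactamase reporter were plated in medium with 2% charcoal-stripped FBS and rested 6 hr at 37C. Compounds were added with 1 nM R5020 (final) for 16 hr, then FRET substrate loaded 2 hr at room temperature.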

[13] = qHTS assay to identify small molecule antagonists of the progesterone receptor (PR) signaling pathway - cell viability counter screen (AID 1346798); further: series mostly up to about 92 µM; nearly all actives have a fitted effect of over 50% in size
In short: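 PR-UAS-bla HEK293T cells in medium with 2% charcoal-stripped FBS were treated with compounds plus R5020 for 16 hr at 37C. Cell viability was then read by CellTiter-Glo luminescence after 30 min at room temperature in the same wells.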

[14] = qHTS assay to identify small molecule agonists of the progesterone receptor (PR) signaling pathway - cell viability counter screen (AID 1346799; calls by dose curve; further: nearly all actives have a fitted effect of over 45% in size)
In short: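 PR-UAS-bla HEK293T cells, 3,000 per well in medium with 2% charcoal-stripped FBS, were preincubated 6 hr at 37C, then exposed to compounds for 16 hr; viability was read as CellTiter-Glo luminescence after 30 min at room temperature.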

[15] = qHTS assay to identify small molecule antagonists of the TGF-beta/Smad signaling pathway - cell viability counter screen (AID 1346824); further: nearly all actives have a fitted effect of over 50% in size
In short: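 SBE-bla HEK 293T cells were plated overnight at 37 C, then given compounds in DMSO plus TGF-beta1 (added as 0.25 ng/mL solution) for 5 hr. After the bla read, CellTiter-Glo was added to the same wells and luminescence read after 30 min at room temperature.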

[16] = qHTS assay to identify small molecule agonists of the TGF-beta/Smad signaling pathway - cell viability counter screen (AID 1346829); further: top concentration of the series differs between compounds; nearly all actives have a fitted effect of over 45% in size
In short: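 Compound-treated SBE-bla HEK 293T cells (5 hr, 37 C) were assessed for viability with CellTiter-Glo in parallel with the reporter read.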

[17] = qHTS assay to identify small molecule agonists of the TGF-beta/Smad signaling pathway (AID 1346859; active means well fitted activation curve with a large enough effect in the signal ratio in the repeat runs, not every such curve was filed as active; the % refers to the signal ratio; further: series mostly up to about 77 µM)
In short: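 HEK 293T cells stably carrying a beta-lactamase reporter driven by the Smad binding element were seeded overnight, exposed to DMSO-dissolved compounds for 5 hr at 37 C, 5% CO2, then loaded with FRET substrate for 2 hr at room temperature.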

[18] = target: Thyrotropin-releasing hormone receptor (Homo sapiens) (UniProt P34981); assay: qHTS assay to identify small molecule antagonists of the thyrotropin-releasing hormone receptor (TRHR) signaling pathway (AID 1346877; active means well fitted inhibition curve with a large enough effect in the repeat runs, not every such curve was filed as active; further: series mostly up to about 51 µM)
Sequence of Thyrotropin-releasing hormone receptor (Homo sapiens) (P34981 whole entry, looked up): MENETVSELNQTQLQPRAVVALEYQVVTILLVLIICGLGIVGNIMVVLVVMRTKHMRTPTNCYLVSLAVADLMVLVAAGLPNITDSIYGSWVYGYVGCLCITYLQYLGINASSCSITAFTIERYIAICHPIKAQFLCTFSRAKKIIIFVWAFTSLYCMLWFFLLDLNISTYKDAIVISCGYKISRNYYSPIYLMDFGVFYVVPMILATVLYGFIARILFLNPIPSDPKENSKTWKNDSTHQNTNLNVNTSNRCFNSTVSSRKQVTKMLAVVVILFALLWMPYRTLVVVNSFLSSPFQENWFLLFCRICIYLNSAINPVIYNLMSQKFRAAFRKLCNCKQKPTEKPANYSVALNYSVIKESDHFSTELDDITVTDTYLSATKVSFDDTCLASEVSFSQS
In short: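 Cells (TRHR-HEK293) are plated and kept 18 h at 37 °C/5% CO2. A calcium-sensitive dye is added for 2 h, compound follows for 5 min at room temperature, and TRH is then given at 1 nM final.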

[19] = target: Estrogen receptor (Homo sapiens) (UniProt P03372); assay: qHTS assay to identify small molecule agonists of the estrogen receptor alpha (ER-alpha) signaling pathway in the presence of an antagonist (AID 1259383; calls by dose curve; further: top concentration of the series differs between compounds; nearly all actives have a fitted effect of over 15% in size)
Sequence of Estrogen receptor (Homo sapiens) (P03372 whole entry, looked up): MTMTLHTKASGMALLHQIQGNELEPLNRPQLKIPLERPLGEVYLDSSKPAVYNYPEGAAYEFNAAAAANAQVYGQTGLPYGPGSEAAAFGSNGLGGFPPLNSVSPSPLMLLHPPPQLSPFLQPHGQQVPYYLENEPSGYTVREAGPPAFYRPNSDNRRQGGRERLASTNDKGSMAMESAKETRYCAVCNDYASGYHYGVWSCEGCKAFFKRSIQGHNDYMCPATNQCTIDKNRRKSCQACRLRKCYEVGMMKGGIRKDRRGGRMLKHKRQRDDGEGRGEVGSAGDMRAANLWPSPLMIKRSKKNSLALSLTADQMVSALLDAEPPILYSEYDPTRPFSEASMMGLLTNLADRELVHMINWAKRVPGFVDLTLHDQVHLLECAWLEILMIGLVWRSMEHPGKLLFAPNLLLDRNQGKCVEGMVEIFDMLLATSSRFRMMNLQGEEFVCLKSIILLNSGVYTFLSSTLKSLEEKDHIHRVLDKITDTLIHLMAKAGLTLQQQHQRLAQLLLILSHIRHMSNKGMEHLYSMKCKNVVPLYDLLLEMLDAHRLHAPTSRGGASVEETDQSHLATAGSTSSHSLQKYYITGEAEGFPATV
In short: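 Cells are hormone-deprived for 5 days (charcoal-stripped FBS, no phenol red), plated for 24hr, spiked with 10.0nM ICI-182,780, then dosed at 15 concentrations. After 22hr at 37C, ONE-Glo luminescence reports ERE-luciferase activity.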

[20] = qHTS assay to identify small molecule agonists of the estrogen receptor alpha (ER-alpha) signaling pathway in the presence of an antagonist - cell viability counter screen (AID 1259386);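 further: series mostly up to about 92 µM; cells exposed to compounds for 22 h at 37 °C before the viability read; nearly all actives have a fitted effect of over 30% in size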
In short: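 Cells are starved of estrogens for 5 days in charcoal-stripped serum, seeded for 24hr and co-treated with ICI-182,780 (10.0nM final) and test compounds. After 22hr at 37C, viability is read as CellTiter-Fluor fluorescence.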
On the % scale 0 is the no-effect control and ±100 the full control effect.

C1CCCCCCCCCCC1
inactive: activity change [1] -0.649% [at 18.9 µM, hits give high values] | activity change, negative = inhibition [2] 13.4% [at 19 µM] | activation [3] -0.402% [at 19 µM] | activity, negative = inhibition [4] 0.969% [at 19 µM] | activity change, negative = cytotoxicity [5] -1.18% [at 19 µM] | activity change, negative = cytotoxicity [6] -0.0692% [at 19 µM] | Potency [7] | activity change, negative = cytotoxicity [8] 1.11% [at 19 µM] | cAMP activity change [9] -4.57% [at 18.9 µM] | activity change, negative = inhibition [10] -0.259% [at 19 µM] | activation [11] -0.689% [at 19 µM] | activity change, negative = inhibition [12] 0.992% [at 18.9 µM] | activity change, negative = cytotoxicity [13] 8.3% [at 18.9 µM] | activity change, negative = cytotoxicity [14] 1.68% [at 19 µM] | viability change, negative = cytotoxic [15] 13% [at 15.8 µM] | activity change, negative = cytotoxicity [16] 5.27% [at 15.8 µM] | activation [17] 1.5% [at 15.8 µM] | activity, negative = inhibition [18] -13.6% [at 10.5 µM]

COCc1ccc(COC)cc1
inactive: Potency [1] | Potency [2] | outcome [3] | Potency [4] | Potency [5] | Potency [6] | Potency [8] | Potency [19] | outcome [20] | Potency [11] | Potency [13] | Potency [14] | outcome [16] | outcome [17] | outcome [18]

CCO[Si](C)(OCC)OCC
inactive: Potency [1] | Potency [2] | outcome [3] | Potency [4] | Potency [5] | Potency [6] | Potency [8] | Potency [19] | outcome [9] | Potency [10] | outcome [20] | Potency [11] | Potency [12] | Potency [13] | Potency [14] | outcome [15] | outcome [16] | outcome [17] | outcome [18]

C=C[Si](OC)(OC)OC
inactive: Potency [1] | Potency [2] | outcome [3] | Potency [4] | Potency [5] | Potency [6] | Potency [8] | Potency [19] | outcome [20] | Potency [11] | Potency [12] | Potency [13] | Potency [14] | outcome [15] | outcome [16] | outcome [17] | outcome [18]

CCCOc1ccccc1-c1nc2n[nH]nc2c(=O)[nH]1
inactive: Potency [1] | Potency [2] | outcome [3] | Potency [4] | Potency [5] | Potency [6] | Potency [8] | Potency [19] | outcome [9] | outcome [20] | Potency [11] | Potency [12] | Potency [13] | Potency [14] | outcome [16] | outcome [18]

OCCN1C[C@H](O)[C@@H](O)[C@H](O)[C@H]1CO
inactive: Potency [1] | Potency [2] | outcome [3] | Potency [4] | Potency [5] | Potency [6] | Potency [7] | Potency [8] | Potency [19] | outcome [9] | Potency [10] | outcome [20] | Potency [11] | Potency [12] | Potency [13] | Potency [14] | outcome [15] | outcome [16] | outcome [17] | outcome [18]

CC(C)c1cccc(O)c1
inactive: Potency [1] | Potency [2] | outcome [3] | Potency [4] | Potency [5] | Potency [6] | Potency [8] | Potency [19] | outcome [9] | Potency [10] | outcome [20] | Potency [11] | Potency [12] | Potency [13] | Potency [14] | outcome [15] | outcome [16] | outcome [17] | outcome [18]

Source: PubChem BioAssay (Tox21)
